According to PubChem BioAssay (NCATS):
Records with an inconclusive call do not appear. The source made the active and inactive calls. Unless noted, calls follow the shape of the dose curve; as a rule, active = well fitted curve in the direction sought with a large enough effect; inconclusive = small, poorly fitted or top-dose-only effect, or another doubt; inactive = no such curve, though single readings can be large; an effect the other way counts as inactive or inconclusive.

Tests used:
[1] = Validation of Assay for Modulators of Lamin A Splicing (AID 1459; active = well fitted curve in the direction sought with a large enough effect in the signal ratio; the % refers to the signal ratio;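 also: cells exposed to compound for two days before reading; 0% is about no effect; ratio rise marks activators and ratio drop marks inhibitors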)
Outline: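 HeLa S3 lamin A-EGFP/DsRed2 stable clone, 600 cells/well, Opti-MEM 2% FBS; compounds by pin tool; 48 hrs, 37 °C/5% CO2; Acumen 488 nm scan, objects 10-100 um; GFP/RFP intensity ratio.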

[2] = molecular target: DNA repair nuclease/redox regulator APEX1 (Homo sapiens) (UniProt P27695); assay: qHTS Validation Assay for Inhibitors of the Human Apurinic/apyrimidinic Endonuclease 1 (APE1) (AID 1705;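 also: TAMRA fluorescence gain over two minutes as APE1 cuts a quenched THF abasic duplex; series mostly up to about 57 µM; % is scaled to controls: 0 for no effect and ±100 for the full control effect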)
Outline: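 qHTS, 1536-well. APE1 + cpd 15 min RT → 50 nM TAMRA/BHQ-2 THF-abasic dsDNA substrate → kinetic fluorescence, 3 reads/60 s; delta(read3−read1) = reaction progress. No-enzyme buffer = negative control.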

[3] = Counterscreen for APE1 Inhibitors: Fluorescent Dye Displacement Validation Assay (AID 1707);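 also: plate controls were ThO with dsDNA and no compound for no effect and ThO without dsDNA for full effect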
Outline: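 Loss of Thiazole Orange fluorescence marks promiscuous DNA binders. The dye (250 nM) is mixed with 50 nM abasic-site dsDNA in pH7.5 Tris buffer containing MgCl2, then compounds are added and emission is read once.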

[4] = molecular target: Endonuclease 4 (Escherichia coli (strain K12)) (UniProt P0A6C1); assay: Counterscreen for APE1 Inhibitors: qHTS Validation Assay for Inhibitors of Endonuclease IV (AID 1708); also: % is scaled to controls: 0 for no effect and ±100 for the full control effect
Outline: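 Measured as reaction progress, the fluorescence gain between first and third kinetic reads after adding 50 nM TAMRA/BHQ-2 THF duplex to 2 nM enzyme preincubated 15 min with compound; 2 mM MgCl2, pH 7.5.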

[5] = qHTS for differential inhibitors of proliferation of Plasmodium falciparum line 7G8 (AID 1815);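 also: parasite growth measured after three days of incubation; plate controls were vehicle wells for no effect and reference inhibitor wells for full effect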
[6] = qHTS for differential inhibitors of proliferation of Plasmodium falciparum line GB4 (AID 1816); details: Potency: Plasmodium falciparum GB4 proliferation inhibition;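 also: parasite growth measured after 72 h incubation; 0% = vehicle DMSO and -100% = reference inhibitor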
[7] = qHTS for differential inhibitors of proliferation of Plasmodium falciparum line 3D7 (AID 1876);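 also: parasite growth measured after three days of culture; 0% = vehicle wells and -100% = reference inhibitor wells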
[8] = qHTS for differential inhibitors of proliferation of Plasmodium falciparum line D10 (AID 1877);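 also: parasites grown with compound for 72 h before DNA staining; plate controls were vehicle wells for no effect and reference inhibitor wells for full effect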
[9] = qHTS for differential inhibitors of proliferation of Plasmodium falciparum line Dd2 (AID 1882); details: Potency: Plasmodium falciparum Dd2 proliferation inhibition;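 also: series mostly up to about 29 µM; compound exposure of 72 h on infected erythrocytes; plate controls were DMSO vehicle for no effect and 0.29 µM artemisinin for full effect; nearly all actives have a fitted effect of over 65% in size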
Outline: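 RBC culture, 0.3% parasitemia / 2.5% Hct final; cpd added by pin tool in DMSO; 72 h, 37 C, 5% CO2; lysis buffer + SYBR Green I, o/n RT dark; FI 485/535; norm. to artemisinin 0.29 uM and DMSO.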

[10] = qHTS for differential inhibitors of proliferation of Plasmodium falciparum line HB3 (AID 1886); details: Potency: Plasmodium falciparum HB3 proliferation inhibition;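 also: parasites grown with compound for 72 h before SYBR Green readout; plate controls were vehicle for no effect and reference inhibitor for full effect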
[11] = qHTS Assay for Modulators of Human Peripheral Myelin Protein 22 (PMP22) Expression/Activity (AID 1967; active = well fitted curve in the direction sought with a large enough effect in the signal ratio; the % refers to the signal ratio;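 also: 0% = untreated cells and 100% end not stated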)
Outline: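 Luminescence ratio of Pmp22 promoter-driven green luciferase to EF-alpha-driven red luciferase, in engineered mouse MSC80 Schwann cells, served as read-out. Compounds were incubated 24h; untreated cells defined 0% Activity; curves were classified by r2, magnitude and activity.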

[12] = molecular target: Ferritin light chain (Equus caballus) (UniProt P02791); assay: qHTS Validation Assay for Identification of Novel General Anesthetics (AID 2323); also: series mostly up to about 77 µM; % is scaled to controls: 0 for no effect and ±100 for the full control effect
Outline: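 Fluorescence at 535 nm (excitation 380 nm) reported loss of 1-AMA binding to horse-spleen apoferritin (10 uM) in PBS with 50% saturated 1-aminoanthracene, after 10 min room-temperature incubation with compound; values from Hill fits of normalized response.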

[13] = molecular target: ATP-dependent DNA helicase Q1 (Homo sapiens) (UniProt P46063); assay: qHTS Validation Assay for Inhibitors of RecQ-Like Dna Helicase 1 (RECQ1) (AID 2353);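 also: plate controls were DMSO vehicle for no effect and enzyme-free control for full effect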
Outline: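 RECQ1T1 50 nM; forked duplex (20 bp + 30-nt ss tails) 200 nM, ATP 2 mM final; pH 8.0, 2 mM MgCl2, 2.5 ug/ml poly(dI-dC); 15 min compound preincubation; discontinuous kinetic read over 2 h at RT.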

[14] = Validation screen for small molecules that induce DNA re-replication in MCF 10A normal breast cells (AID 463097); also: 0% is about no effect; nearly all actives have a fitted effect of over 60% in size
Outline: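 Image-based qHTS: normal breast cells are incubated with compound for 48 hr, stained with Hoechst, and scanned for total nuclear fluorescence. Compounds raising the fraction of nuclei with elevated DNA content count as re-replication inducers.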

[15] = Quantitative high throughput screen for delayed death inhibitors of the malarial parasite plastid, 96 hour incubation (AID 488745);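 also: luciferase-expressing P. falciparum in erythrocytes at 2% hematocrit and 0.1% parasitemia; series mostly up to about 29 µM; % is scaled to controls: 0 for no effect and ±100 for the full control effect; nearly all actives have a fitted effect of over 70% in size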
Outline: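 Luciferase-expressing P. falciparum, infected RBCs 2% Hct/0.1% parasitemia (final); 96 h cpd exposure, 37 C, 5% CO2; RPMI 1640 + 0.5% Albumax, bicarbonate, gentamycin. Readout: luminescence loss = growth inhibition.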

[16] = Quantitative high throughput screen for delayed death inhibitors of the malarial parasite plastid, 48 hour incubation (AID 488752); also: % is scaled to controls: 0 for no effect and ±100 for the full control effect; nearly all actives have a fitted effect of over 65% in size
Outline: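 Luciferase-expressing P. falciparum in RBCs, 2% Hct, 0.1% parasitemia final; RPMI 1640 + 0.5% Albumax; 48 h, 37 C, 5% CO2; luminescence readout, signal drop = growth inhibition.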

[17] = molecular target: M-phase phosphoprotein 8 (Homo sapiens) (UniProt Q99549); assay: qHTS Validation Assay for Inhibitors for MPP8 Chromodomain Interactions with Methylated Histone Tails (AID 488949);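 also: 50 nM MPP8 with 50 nM peptide preformed then compounds added for 30 min; AlphaScreen signal from MPP8 chromodomain bound to biotinylated H3K9me3 peptide; top concentration of the series differs between compounds; % is scaled to controls: 0 for no effect and ±100 for the full control effect; nearly all actives have a fitted effect of over 55% in size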
Outline: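 50 nM MPP8 + 50 nM b-H3K9me3 peptide, PBS pH 7.4/0.01% Tween-20, 30 min RT; + cpd 30 min RT; + AlphaScreen donor/Ni-chelate acceptor beads 10 ug/mL final, 30 min dark; luminescence read.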

[18] = molecular target: Transient receptor potential cation channel subfamily V member 1 (Homo sapiens) (UniProt Q8NER1); assay: HTS Assay for Compounds that Act as Enhancers of the Vanilloid Receptor 1 (AID 488979); also: 0% is about no effect
Outline: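 TRPV1-expressing cells loaded with Fluo-8 calcium dye; compounds added and calcium influx read kinetically for 3 min (agonist phase), then capsaicin at EC20 added and read 2 min more for enhancement. Fluorescence ex 480/em 520 nm.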

[19] = molecular target: Thyrotropin receptor (Homo sapiens) (UniProt P16473); assay: qHTS Assay for Antagonists of the Thyroid Stimulating Hormone Receptor (AID 488980); also: series mostly up to about 58 µM; 0% is about no effect
Outline: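 Readout is cAMP by HTRF competition between cellular cAMP and cAMP-d2 for a cryptate-labelled antibody. Antagonism was assessed in TSHR-transfected HEK293 cells stimulated with 4 nM TSH (EC80, final) in the presence of RO 20-1724.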

[20] = molecular target: Thyrotropin-releasing hormone receptor (Homo sapiens) (UniProt P34981); assay: qHTS for Small Molecule Agonists and Allosteric Enhancers of Human TRH Receptor: Validation Screen for Agonists (AID 493127;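 active = calcium activation more than 3 SD above the typical response in the agonist read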;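 also: intracellular calcium rise by fluo-8 fluorescence before TRH EC20 addition; 0% is about no effect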); details: TRH receptor agonist cell assay; at 2 µM; stronger effect = higher value
Outline: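 Read-out: intracellular calcium release measured kinetically by FDSS (fluo-8, ex 480/em 530 nm), 1 reading/s after a 10-cycle baseline. TRHR cells, 2000/well, cultured 18 h at 33.5C, dye-loaded at room temp. Compound-evoked positive calcium signal flags agonists.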

[21] = molecular target: Galactokinase (Homo sapiens) (UniProt P51570); assay: qHTS Validation Assay for Inhibitors of Human Galactokinase (GALK) (AID 493189); also: 0% is about no effect
Outline: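 5 nM GALK / 100 uM galactose / 35 uM ATP, 20 mM HEPES pH8.0, 5 mM MgCl2, 60 mM NaCl, 1 mM DTT, 0.01% BSA (final). RT 1 h; Kinase-Glo Plus luminescence.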

[22] = Validation screen for small molecules that induce DNA re-replication in SW480 colon adenocarcinoma cells (AID 504364); also: 0% is about no effect
Outline: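 Read-out: total Hoechst intensity of nuclei by fluorescence scanning imager; hits raise the fraction of nuclei with elevated DNA content. Cells received compound for 48 hr at 37 C before a 40 min stain.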

[23] = molecular target: Voltage-gated inwardly rectifying potassium channel KCNH2 (Homo sapiens) (UniProt Q12809); assay: qHTS Assay for Small Molecule Inhibitors of the Human hERG Channel Activity (AID 588834);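 also: top concentration of the series differs between compounds; % is scaled to controls: 0 for no effect and ±100 for the full control effect; lower thallium flux fluorescence means stronger hERG block; nearly all actives have a fitted effect of over 50% in size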
Outline: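 Step 1: BacMam hERG transduction of U2OS, 4 hrs RT. Step 2: overnight 37 °C, plate 2000 cells/well, 4 hr. Step 3: FluxOR load, compound 10 min, stimulate, read fluorescence.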

[24] = molecular target: RecQ-like DNA helicase BLM (Homo sapiens) (UniProt P54132); assay: qHTS Validation Assay for Inhibitors of Bloom's syndrome helicase (BLM) (AID 2364);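 also: plate controls were DMSO vehicle for no effect and enzyme-free control for full effect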
Outline: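 BLM 50 nM in 25 mM Tris-HCl pH 8.0, 5 mM NaCl, 2 mM MgCl2, 1 mM DTT, 0.01% Tween-20, 2.5 ug/ml poly(dI-dC); 15 min cpd preinc, RT. Start: 200 nM forked DNA + 2 mM ATP (final). TAMRA read, 2 reads 2 h apart.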

Sequence of ATP-dependent DNA helicase Q1 (Homo sapiens) (P46063 whole entry, looked up): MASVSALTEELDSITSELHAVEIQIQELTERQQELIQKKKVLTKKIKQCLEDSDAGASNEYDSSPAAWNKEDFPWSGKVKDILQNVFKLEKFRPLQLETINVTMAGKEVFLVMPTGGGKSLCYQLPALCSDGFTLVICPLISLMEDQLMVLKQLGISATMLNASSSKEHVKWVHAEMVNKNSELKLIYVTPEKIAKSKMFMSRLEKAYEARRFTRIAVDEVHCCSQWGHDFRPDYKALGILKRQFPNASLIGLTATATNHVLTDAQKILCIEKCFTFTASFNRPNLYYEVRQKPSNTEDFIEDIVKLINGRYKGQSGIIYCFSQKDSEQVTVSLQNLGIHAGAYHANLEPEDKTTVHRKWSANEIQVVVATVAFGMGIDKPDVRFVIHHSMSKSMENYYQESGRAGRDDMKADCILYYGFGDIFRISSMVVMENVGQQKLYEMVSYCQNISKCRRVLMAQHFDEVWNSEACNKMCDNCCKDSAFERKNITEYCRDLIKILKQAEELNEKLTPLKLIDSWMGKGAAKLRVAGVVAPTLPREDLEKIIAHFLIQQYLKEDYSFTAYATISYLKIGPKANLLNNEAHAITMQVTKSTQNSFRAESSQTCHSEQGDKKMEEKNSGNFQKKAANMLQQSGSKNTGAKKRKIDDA
Sequence of Thyrotropin-releasing hormone receptor (Homo sapiens) (P34981 whole entry, looked up): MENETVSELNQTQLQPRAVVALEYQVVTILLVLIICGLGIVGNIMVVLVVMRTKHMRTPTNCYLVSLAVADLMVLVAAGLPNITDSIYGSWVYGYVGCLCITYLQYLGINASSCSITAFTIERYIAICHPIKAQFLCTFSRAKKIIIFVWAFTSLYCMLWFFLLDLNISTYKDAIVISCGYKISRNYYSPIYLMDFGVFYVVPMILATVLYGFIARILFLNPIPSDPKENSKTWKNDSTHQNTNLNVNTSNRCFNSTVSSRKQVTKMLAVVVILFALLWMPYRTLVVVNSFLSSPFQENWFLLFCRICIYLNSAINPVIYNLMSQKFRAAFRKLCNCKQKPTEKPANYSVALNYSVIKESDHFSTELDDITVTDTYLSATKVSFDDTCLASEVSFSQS
Sequence of Thyrotropin receptor (Homo sapiens) (P16473 whole entry, looked up): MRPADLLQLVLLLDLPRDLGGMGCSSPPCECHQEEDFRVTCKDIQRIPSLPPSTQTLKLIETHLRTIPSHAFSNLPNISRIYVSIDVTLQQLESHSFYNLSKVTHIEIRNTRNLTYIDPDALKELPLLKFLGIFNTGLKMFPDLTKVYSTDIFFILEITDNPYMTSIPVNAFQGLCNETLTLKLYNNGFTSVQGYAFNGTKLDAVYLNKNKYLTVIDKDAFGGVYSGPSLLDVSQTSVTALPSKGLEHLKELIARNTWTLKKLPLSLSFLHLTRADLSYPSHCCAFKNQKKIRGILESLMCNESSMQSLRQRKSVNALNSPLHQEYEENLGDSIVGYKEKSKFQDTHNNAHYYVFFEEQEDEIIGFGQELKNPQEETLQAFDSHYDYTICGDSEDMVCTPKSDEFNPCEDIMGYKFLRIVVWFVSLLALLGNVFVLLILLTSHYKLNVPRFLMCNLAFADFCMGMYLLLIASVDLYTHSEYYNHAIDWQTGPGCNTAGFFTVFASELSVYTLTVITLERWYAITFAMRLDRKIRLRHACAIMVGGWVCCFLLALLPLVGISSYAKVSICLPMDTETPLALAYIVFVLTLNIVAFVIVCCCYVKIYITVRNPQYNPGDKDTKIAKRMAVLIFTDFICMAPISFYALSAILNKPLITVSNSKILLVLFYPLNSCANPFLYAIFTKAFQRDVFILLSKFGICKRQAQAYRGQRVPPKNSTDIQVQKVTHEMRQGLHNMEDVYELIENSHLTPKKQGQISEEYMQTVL
Sequence of Galactokinase (Homo sapiens) (P51570 whole entry, looked up): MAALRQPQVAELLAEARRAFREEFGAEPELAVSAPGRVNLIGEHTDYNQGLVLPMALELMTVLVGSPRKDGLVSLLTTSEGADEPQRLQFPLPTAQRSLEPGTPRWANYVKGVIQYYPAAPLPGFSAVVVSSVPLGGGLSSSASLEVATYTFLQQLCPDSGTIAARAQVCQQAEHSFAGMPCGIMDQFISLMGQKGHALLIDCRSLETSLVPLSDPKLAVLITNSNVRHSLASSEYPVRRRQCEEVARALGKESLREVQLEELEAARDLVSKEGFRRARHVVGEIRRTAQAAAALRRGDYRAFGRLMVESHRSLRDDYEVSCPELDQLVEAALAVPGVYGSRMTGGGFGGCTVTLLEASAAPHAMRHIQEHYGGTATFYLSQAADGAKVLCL
Sequence of Voltage-gated inwardly rectifying potassium channel KCNH2 (Homo sapiens) (Q12809 whole entry, looked up): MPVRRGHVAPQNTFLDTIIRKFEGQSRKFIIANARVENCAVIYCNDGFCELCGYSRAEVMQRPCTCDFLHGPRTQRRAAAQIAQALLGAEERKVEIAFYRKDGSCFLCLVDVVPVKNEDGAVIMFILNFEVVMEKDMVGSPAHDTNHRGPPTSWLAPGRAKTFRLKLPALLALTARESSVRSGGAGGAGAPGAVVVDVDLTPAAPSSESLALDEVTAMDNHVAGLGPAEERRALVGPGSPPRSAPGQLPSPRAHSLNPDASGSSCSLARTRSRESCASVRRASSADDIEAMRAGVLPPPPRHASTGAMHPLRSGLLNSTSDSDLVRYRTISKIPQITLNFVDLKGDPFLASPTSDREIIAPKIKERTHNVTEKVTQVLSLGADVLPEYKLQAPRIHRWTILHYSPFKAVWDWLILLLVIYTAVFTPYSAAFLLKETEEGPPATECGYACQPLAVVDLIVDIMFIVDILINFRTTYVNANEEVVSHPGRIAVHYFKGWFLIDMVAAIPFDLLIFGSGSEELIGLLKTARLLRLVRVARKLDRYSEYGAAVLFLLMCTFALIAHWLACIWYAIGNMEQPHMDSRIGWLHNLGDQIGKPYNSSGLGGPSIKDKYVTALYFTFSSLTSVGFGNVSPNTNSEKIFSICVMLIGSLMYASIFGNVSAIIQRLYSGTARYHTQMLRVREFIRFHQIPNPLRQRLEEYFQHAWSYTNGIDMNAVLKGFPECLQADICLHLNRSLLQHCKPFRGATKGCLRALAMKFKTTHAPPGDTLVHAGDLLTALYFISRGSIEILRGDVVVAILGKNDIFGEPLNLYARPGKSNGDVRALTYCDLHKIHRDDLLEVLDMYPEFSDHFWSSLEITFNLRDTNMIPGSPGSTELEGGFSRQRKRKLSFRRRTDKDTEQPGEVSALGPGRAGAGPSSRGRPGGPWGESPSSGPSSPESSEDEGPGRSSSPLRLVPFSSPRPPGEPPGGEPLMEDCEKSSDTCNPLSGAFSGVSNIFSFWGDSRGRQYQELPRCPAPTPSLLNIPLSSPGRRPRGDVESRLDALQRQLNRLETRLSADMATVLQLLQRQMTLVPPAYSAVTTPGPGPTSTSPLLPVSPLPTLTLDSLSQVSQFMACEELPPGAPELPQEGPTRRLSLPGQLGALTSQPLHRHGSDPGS
Sequence of Transient receptor potential cation channel subfamily V member 1 (Homo sapiens) (Q8NER1 whole entry, looked up): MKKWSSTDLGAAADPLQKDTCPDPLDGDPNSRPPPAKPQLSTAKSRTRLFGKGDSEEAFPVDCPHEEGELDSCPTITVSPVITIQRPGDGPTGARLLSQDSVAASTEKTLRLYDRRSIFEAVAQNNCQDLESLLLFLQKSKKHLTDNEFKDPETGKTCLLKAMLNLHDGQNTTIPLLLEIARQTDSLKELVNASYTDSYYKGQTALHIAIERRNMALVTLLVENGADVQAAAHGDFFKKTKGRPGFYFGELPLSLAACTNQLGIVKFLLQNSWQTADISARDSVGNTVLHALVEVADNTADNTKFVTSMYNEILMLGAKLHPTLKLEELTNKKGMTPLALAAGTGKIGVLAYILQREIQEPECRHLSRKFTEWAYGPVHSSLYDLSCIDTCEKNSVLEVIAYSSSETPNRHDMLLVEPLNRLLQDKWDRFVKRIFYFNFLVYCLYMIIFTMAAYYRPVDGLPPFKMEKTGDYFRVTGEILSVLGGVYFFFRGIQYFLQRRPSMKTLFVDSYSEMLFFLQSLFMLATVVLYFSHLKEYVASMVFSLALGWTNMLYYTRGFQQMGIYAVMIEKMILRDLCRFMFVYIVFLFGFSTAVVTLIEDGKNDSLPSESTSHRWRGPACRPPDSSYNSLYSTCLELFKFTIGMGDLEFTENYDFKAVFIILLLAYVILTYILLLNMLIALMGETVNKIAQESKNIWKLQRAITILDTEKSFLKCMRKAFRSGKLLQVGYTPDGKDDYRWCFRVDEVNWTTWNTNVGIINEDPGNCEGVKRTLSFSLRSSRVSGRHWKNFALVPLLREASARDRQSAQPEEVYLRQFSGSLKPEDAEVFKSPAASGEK
Sequence of DNA repair nuclease/redox regulator APEX1 (Homo sapiens) (P27695 whole entry, looked up): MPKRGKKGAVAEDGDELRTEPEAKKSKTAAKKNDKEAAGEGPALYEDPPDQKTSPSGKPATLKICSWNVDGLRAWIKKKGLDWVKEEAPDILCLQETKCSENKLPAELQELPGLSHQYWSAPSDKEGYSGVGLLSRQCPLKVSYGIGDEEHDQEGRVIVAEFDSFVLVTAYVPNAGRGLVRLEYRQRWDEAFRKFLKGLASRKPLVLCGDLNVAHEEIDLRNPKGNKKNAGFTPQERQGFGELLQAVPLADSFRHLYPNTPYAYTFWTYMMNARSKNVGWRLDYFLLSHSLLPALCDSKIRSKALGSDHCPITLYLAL
Sequence of Ferritin light chain (Equus caballus) (P02791 2-175 limits assumed): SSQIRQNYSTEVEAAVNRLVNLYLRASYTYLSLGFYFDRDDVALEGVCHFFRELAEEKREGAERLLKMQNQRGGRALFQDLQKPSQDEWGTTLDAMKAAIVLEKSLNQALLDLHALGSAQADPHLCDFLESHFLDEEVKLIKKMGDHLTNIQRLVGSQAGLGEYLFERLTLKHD

Nc1ncnc2c1ncn2[C@@H]1O[C@H](C(=O)NC2CC2)[C@H](O)[C@H]1O
inactive: outcome [1] | Potency [2] | Potency [3] | outcome [4] | Potency [5] | Potency [6] | Potency [7] | Potency [8] | Potency [9] | Potency [10] | outcome [11] | outcome [12] | Potency [13] | outcome [14] | Potency [15] | Potency [16] | Potency [17] | outcome [18] | outcome [19] | activation [20] 1.12% | outcome [21] | outcome [22] | Potency [23]

CN1C2CCC1CC(NC(=O)c1nn(C)c3ccccc13)C2 (centres undefined)
inactive: outcome [1] | Potency [2] | Potency [3] | outcome [4] | Potency [6] | Potency [7] | Potency [8] | Potency [9] | Potency [10] | outcome [11] | Potency [13] | Potency [24] | outcome [14] | Potency [16] | Potency [17] | outcome [18] | outcome [19] | activation [20] 0.75% | outcome [21] | outcome [22] | Potency [23]
